Test results taken from PubChem BioAssay (Tox21).
Results filed as inconclusive are left out. A call without a number means that no potency is given here. Active and inactive are the calls of the source. Unless noted, the call rests on the fitted dose curve; in most records, active means well fitted curve in the direction sought with a large enough effect in the repeat runs; inconclusive means weak or mixed curves; inactive means no such curve, though single readings can be large; an effect the other way counts as inactive or inconclusive.

Assays:
[1] = qHTS assay to identify small molecule antagonists of the glucocorticoid receptor (GR) signaling pathway - cell viability counter screen (AID 720693); further: nearly all actives have a fitted effect of over 55% in size
[2] = qHTS assay to identify small molecule antagonists of the androgen receptor (AR) signaling pathway - cell viability counter screen (AID 743033; further: nearly all actives have a fitted effect of over 45% in size)
[3] = qHTS assay to identify small molecule antagonists of the androgen receptor (AR) signaling pathway using the MDA cell line - cell viability counter screen (AID 743041; further: nearly all actives have a fitted effect of over 45% in size)
Procedure, shortened: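 R1881-driven MDA-kb2 AR-luc cells, 3,000/well, were dosed with library compounds for 16 h; cell health came from CellTiter-Fluor fluorescence in the reporter wells.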

[4] = qHTS assay to identify small molecule antagonists of the thyroid receptor (TR) signaling pathway - cell viability counter screen (AID 743064); further: nearly all actives have a fitted effect of over 50% in size
Procedure, shortened: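 GH3.TRE-Luc rat pituitary cells dosed after 4 hr plating, co-stimulated with T3 at 1 nM final, incubated 23.5 h at 37 C. Viability measured in the same wells by CellTiter-Fluor fluorescence after 30 min further at 37 C.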

[5] = qHTS assay to identify small molecule antagonists of the thyroid receptor (TR) signaling pathway (AID 743065); further: series mostly up to about 70 µM; nearly all actives have a fitted effect of over 55% in size
Procedure, shortened: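 Antagonism measured as loss of luciferase signal in GH3 cells stably carrying a TRE-luciferase reporter, co-treated with compound and T3 (1 nM final) for 23.5 h at 37 C. Viability was read in the same well by CellTiter-Fluor.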

[6] = tested on: thyroid hormone receptor (rat, GH3 cells); test: qHTS assay to identify small molecule agonists of the thyroid receptor (TR) signaling pathway (AID 743066; calls by dose curve)
[7] = target: Estrogen receptor (Homo sapiens) (UniProt P03372); test: qHTS assay to identify small molecule antagonists of the estrogen receptor alpha (ER-alpha) signaling pathway (AID 743069; active means well fitted curve in the direction sought with a large enough effect in the signal ratio in the repeat runs, not every such curve was filed as active; the % refers to the signal ratio)
Sequence of Estrogen receptor (Homo sapiens) (P03372 whole entry, looked up): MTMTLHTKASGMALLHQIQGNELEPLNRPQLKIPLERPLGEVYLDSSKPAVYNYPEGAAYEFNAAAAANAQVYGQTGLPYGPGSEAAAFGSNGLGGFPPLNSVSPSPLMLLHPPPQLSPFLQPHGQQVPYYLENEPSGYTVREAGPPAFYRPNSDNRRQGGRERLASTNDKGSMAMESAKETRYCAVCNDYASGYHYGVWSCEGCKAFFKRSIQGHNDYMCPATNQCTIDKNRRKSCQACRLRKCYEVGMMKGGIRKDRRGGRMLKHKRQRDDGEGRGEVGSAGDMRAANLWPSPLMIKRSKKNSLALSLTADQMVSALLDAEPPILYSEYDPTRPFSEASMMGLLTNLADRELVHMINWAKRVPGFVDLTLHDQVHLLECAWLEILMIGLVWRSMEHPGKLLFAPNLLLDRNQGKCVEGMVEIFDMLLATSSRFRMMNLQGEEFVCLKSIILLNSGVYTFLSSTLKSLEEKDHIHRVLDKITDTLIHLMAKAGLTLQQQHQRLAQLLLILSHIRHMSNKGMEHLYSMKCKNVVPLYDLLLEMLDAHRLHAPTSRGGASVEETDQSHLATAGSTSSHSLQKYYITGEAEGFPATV
Procedure, shortened: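 Compound effects are measured against 17beta-estradiol stimulation in HEK293 cells with a UAS-controlled beta-lactamase reporter for ER-alpha. Exposure lasts 18 hr at 37C; LiveBLAzer B/G FRET substrate follows for 2 hr at room temperature.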

[8] = qHTS assay to identify small molecule antagonists of the estrogen receptor alpha (ER-alpha) signaling pathway - cell viability counter screen (AID 743074; calls by dose curve;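 further: HEK293 cells carrying ER-alpha-UAS-bla reporter stimulated with 17beta-estradiol; nearly all actives have a fitted effect of over 45% in size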)
[9] = target: Estrogen receptor (Homo sapiens) (UniProt P03372); test: qHTS assay to identify small molecule agonists of the estrogen receptor alpha (ER-alpha) signaling pathway (AID 743075; calls by dose curve; further: potency means the concentration at half of the fitted maximal effect)
[10] = target: Estrogen receptor (Homo sapiens) (UniProt P03372); test: qHTS assay to identify small molecule agonists of the estrogen receptor alpha (ER-alpha) signaling pathway using the BG1 cell line (AID 743079); further: nearly all actives have a fitted effect of over 20% in size; further: potency means the concentration at half of the fitted maximal effect
[11] = qHTS assay to identify small molecule antagonists of the estrogen receptor alpha (ER-alpha) signaling pathway using the BG1 cell line (AID 743080; calls by dose curve;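 further: BG1 cells stimulated with 17beta-estradiol alongside compound; series mostly up to about 70 µM; nearly all actives have a fitted effect of over 25% in size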)
Procedure, shortened: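 BG1Luc4E2, endogenous ER-alpha, 4xERE-luc; 5 d charcoal-stripped FBS, phenol red free; 24 h plating; cpd + 17beta-estradiol 21.5 h, 37 C/5% CO2; CellTiter-Fluor viability 30 min, then ONE-Glo luciferase 30 min RT.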

[12] = qHTS assay to identify small molecule antagonists of the estrogen receptor alpha (ER-alpha) signaling pathway using the BG1 cell line - cell viability counter screen (AID 743081);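 further: compound given together with 17beta-estradiol as the ER stimulus; series mostly up to about 70 µM; nearly all actives have a fitted effect of over 45% in size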
Aromatase (Homo sapiens) = Aromatase (Homo sapiens) (UniProt P11511); test: qHTS assay to identify aromatase inhibitors (AID 743083); further: series mostly up to about 70 µM; nearly all actives have a fitted effect of over 55% in size
Sequence of Aromatase (Homo sapiens) (P11511 whole entry, looked up): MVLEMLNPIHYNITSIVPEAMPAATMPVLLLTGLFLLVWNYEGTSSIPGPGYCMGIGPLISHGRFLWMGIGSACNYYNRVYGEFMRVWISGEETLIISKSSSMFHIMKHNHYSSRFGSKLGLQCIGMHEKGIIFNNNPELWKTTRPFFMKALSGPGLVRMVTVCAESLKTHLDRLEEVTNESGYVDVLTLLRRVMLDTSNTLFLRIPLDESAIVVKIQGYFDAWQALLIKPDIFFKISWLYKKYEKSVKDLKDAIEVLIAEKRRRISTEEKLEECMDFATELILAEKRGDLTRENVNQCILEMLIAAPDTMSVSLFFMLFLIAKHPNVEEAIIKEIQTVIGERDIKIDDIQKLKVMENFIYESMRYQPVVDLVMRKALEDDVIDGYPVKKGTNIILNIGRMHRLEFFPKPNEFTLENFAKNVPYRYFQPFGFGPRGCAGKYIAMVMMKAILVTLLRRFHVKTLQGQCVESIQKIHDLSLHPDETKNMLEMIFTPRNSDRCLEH

[13] = qHTS assay for identifying genotoxic compounds that show differential cytotoxicity against isogenic chicken DT40 cell lines with known DNA damage response pathways - wild type cell line (AID 743012); further: nearly all actives have a fitted effect of over 60% in size
Procedure, shortened: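 Cells (DT40 wild type, 300/well) are treated with DMSO-dissolved compounds after a ~0.5 h pre-incubation and kept 40 h at 37 C/5% CO2. Viability is then measured by CellTiter-Glo luminescence following 30 min at room temperature.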

[14] = qHTS assay for identifying genotoxic compounds that show differential cytotoxicity against isogenic chicken DT40 cell lines with known DNA damage response pathways - Rev3 mutant cell line (AID 743014); further: nearly all actives have a fitted effect of over 55% in size; further: potency means the concentration at half of the fitted maximal effect
[15] = qHTS assay for identifying genotoxic compounds that show differential cytotoxicity against isogenic chicken DT40 cell lines with known DNA damage response pathways - Rad54/Ku70 mutant cell line (AID 743015); further: nearly all actives have a fitted effect of over 60% in size

Compound | Potency [1] | outcome [2] | outcome [3] | Potency [4] | Potency [5] | Potency [6] | Potency [7] | Potency [8] | Potency [9] | Potency [10] | outcome [11] | outcome [12] | outcome (Aromatase (Homo sapiens)) | Potency [13] | Potency [14] | Potency [15]
Nc1ccc(/C=C/c2ccc(N)cc2S(=O)(=O)O)c(S(=O)(=O)O)c1 | inactive | inactive | inactive | inactive | inactive | inactive | inactive | inactive | inactive | inactive | inactive | inactive | inactive | – | – | –
CN[C@@H]1[C@@H](O)[C@@H](O[C@@H]2[C@H](O)[C@H](O[C@H]3OC(CN)=CC[C@H]3N)[C@@H](N)C[C@H]2N)OCC1(C)O (some centres undefined) | – | inactive | inactive | – | inactive | inactive | – | inactive | – | – | – | inactive | inactive | inactive | inactive | inactive
C[CH2][Ge]([Cl])([CH2]C)[CH2]C | inactive | inactive | inactive | – | inactive | inactive | – | – | – | – | – | inactive | inactive | – | inactive | inactive
C1CCN2C[C@@H]3C[C@@H](CN4CCCC[C@@H]34)[C@H]2C1 | – | inactive | inactive | inactive | inactive | inactive | – | inactive | – | – | – | – | inactive | inactive | inactive | inactive
C[C@@H]1C[C@H]2[C@@H]3C[C@H](F)C4=CC(=O)C=C[C@]4(C)[C@@]3(F)[C@@H](O)C[C@]2(C)[C@@]1(O)C(=O)CO | inactive | – | inactive | inactive | inactive | inactive | – | inactive | – | – | – | inactive | inactive | – | – | –
CCCCC(CC)C(=O)OC(C)C (centres undefined) | – | inactive | inactive | inactive | inactive | inactive | – | inactive | – | – | – | inactive | inactive | inactive | inactive | inactive
C=CCOCC(CO)(COCC=C)COCC=C | inactive | inactive | inactive | inactive | inactive | inactive | – | – | inactive | inactive | – | inactive | inactive | – | inactive | inactive
Cc1oc(=O)oc1CN1CCN(c2cc3c(cc2F)c(=O)c(C(=O)O)c2n3C(C)S2)CC1 (centres undefined) | inactive | inactive | inactive | – | – | inactive | – | inactive | 23.9 µM [activator] (active) | 8.41 µM (active) | inactive | inactive | inactive | – | – | –
CC(Cl)COP(=O)(OCC(C)Cl)OCC(C)Cl (centres undefined) | inactive | inactive | inactive | – | inactive | inactive | inactive | inactive | inactive | inactive | inactive | inactive | inactive | – | 54.2 µM (active) | –
CCCCCC1CCCC(=O)O1 (centres undefined) | inactive | inactive | inactive | – | inactive | inactive | – | inactive | – | – | – | inactive | inactive | – | inactive | inactive
COC(/C=C(\C)CCC=C(C)C)OC | inactive | inactive | – | inactive | inactive | inactive | inactive | inactive | inactive | inactive | – | inactive | inactive | – | inactive | inactive
CCCCCC1Nc2cc(C(F)(F)F)c(S(N)(=O)=O)cc2S(=O)(=O)N1 (centres undefined) | inactive | inactive | inactive | inactive | inactive | inactive | inactive | inactive | inactive | inactive | inactive | inactive | inactive | – | inactive | inactive
